Inconclusive results are not listed. Activity calls are given as the source filed them. Unless noted, the call rests on the fitted dose curve; in most records, active means well fitted curve in the direction sought with a large enough effect; inconclusive means small, poorly fitted or top-dose-only effect, or another doubt; inactive means no such curve, though single readings can be large; an effect the other way counts as inactive or inconclusive. Peptide text beside a SMILES is read from it.

Assay [1] in a line: Confirmation and Secondary Assay for Modulators of Hemoglobin Beta Chain Splicing at IVS2 654 locus (AID 910).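 Further: HeLa cells stably carrying EGFP split by mutant beta-globin IVS2-654 intron.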 The conditions noted are these: HeLa EGFP-654 splicing reporter, GFP fluorescence, 48 h; series mostly up to 46.1 µM. The method in brief: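 HeLa cells stably expressing EGFP interrupted by β-globin IVS2-654 intron, seeded overnight in Opti-MEM/2% FCS, then treated 2 days at 37 °C. Restored splicing read as total peak GFP intensity per well by laser scanning cytometry (488 nm excitation, 500–520 nm emission); 500 nM antisense PNA as control.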

Assay [2] deals with ATP-dependent 6-phosphofructokinase (Trypanosoma brucei brucei) (UniProt O15648). In words: qHTS Assay to Find Inhibitors of T. brucei phosphofructokinase: hit validation (AID 492961).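 Further: luminescence reports ADP formed as PFK phosphorylates fructose-6-phosphate with ATP.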 The conditions noted are these: T. brucei PFK, ADP-Glo luminescence; series mostly up to 24.3 µM. Put shortly:
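Compounds titrated; %activity normalized to 0x and 1x enzyme controls, curve-fitted. Readout: ADP-Glo luminescence after 45 min room-temperature reaction of 1.25 nM PFK, 0.1 mM ATP, 0.5 mM F6P, pH 8.0.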
For orientation: qHTS replaces the single test concentration by a dilution series.

The next assay concerns ATS189. Description: qHTS profiling for inhibitors of Plasmodium falciparum proliferation (AID 504749). Further: nearly all actives have a fitted effect of over 60% in size. Further: potency means the concentration at half of the fitted maximal effect. The conditions noted are these: P. falciparum in erythrocytes, SYBR Green DNA, 72 h; series mostly up to 12.8 µM. Put shortly:
(§1)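 Each compound contacts P. falciparum-infected red blood cells for 72 h at 37 C; lysis buffer (Tris, EDTA, saponin, Triton X, SYBR Green I) is added and fluorescence measured next morning; values normalized to controls.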

Another assay has as its system ATS95. The assay is described as above. The conditions noted are these: P. falciparum in erythrocytes, SYBR Green DNA, 72 h; series mostly up to 12.8 µM. Put shortly:
as §1

The subject of the next assay is CP203. The description is as above. Conditions: P. falciparum in erythrocytes, SYBR Green DNA, 72 h; series mostly up to 12.8 µM. The method in brief: as §1
For the next assay, the system named is CP247. The assay is described as above. The conditions noted are these: P. falciparum in erythrocytes, SYBR Green DNA, 72 h; series mostly up to 12.8 µM. The method in brief: as §1
The next assay relates to CP250. The description is as above. The conditions noted are these: P. falciparum in erythrocytes, SYBR Green DNA, 72 h; series mostly up to 12.8 µM. The method in brief:
as §1

The subject of a further assay is CP260. Described as above. Conditions: P. falciparum in erythrocytes, SYBR Green DNA, 72 h; series mostly up to 12.8 µM. Put shortly:
as §1

The next assay concerns CP266. The description is as above. Conditions: P. falciparum in erythrocytes, SYBR Green DNA, 72 h; series mostly up to 12.8 µM. Put shortly:
as §1

Another assay relates to CP297. The assay is described as above. Conditions: P. falciparum in erythrocytes, SYBR Green DNA, 72 h; series mostly up to 12.8 µM. Put shortly: as §1
The next assay concerns CP335. Described as above. The conditions noted are these: P. falciparum in erythrocytes, SYBR Green DNA, 72 h; series mostly up to 12.8 µM. The method in brief: as §1
A further assay deals with DIV17. The assay is described as above. The conditions noted are these: P. falciparum in erythrocytes, SYBR Green DNA, 72 h; series mostly up to 12.8 µM. Put shortly:
as §1

A further assay concerns Dd2. Described as above. The conditions noted are these: P. falciparum in erythrocytes, SYBR Green DNA, 72 h; series mostly up to 12.8 µM. Put shortly:
as §1

A further assay deals with HB3. Described as above. The conditions noted are these: P. falciparum in erythrocytes, SYBR Green DNA, 72 h; series mostly up to 12.8 µM. Put shortly:
as §1

A further assay deals with ICS. The description is as above. Conditions: P. falciparum in erythrocytes, SYBR Green DNA, 72 h; series mostly up to 12.8 µM. Put shortly:
as §1

A further assay deals with P93_24. The description is as above. The conditions noted are these: P. falciparum in erythrocytes, SYBR Green DNA, 72 h; series mostly up to 12.8 µM. Put shortly:
as §1

In another assay the test system is P94_40. Described as above. The conditions noted are these: P. falciparum in erythrocytes, SYBR Green DNA, 72 h; series mostly up to 12.8 µM. Put shortly:
as §1

A further assay deals with TAB113. The assay is described as above. The conditions noted are these: P. falciparum in erythrocytes, SYBR Green DNA, 72 h; series mostly up to 12.8 µM. Put shortly: as §1
Another assay has as its system TAB165. The description is as above. The conditions noted are these: P. falciparum in erythrocytes, SYBR Green DNA, 72 h; series mostly up to 12.8 µM. Put shortly:
as §1

A short description of assay [3]: S16 Schwann cell PMP22 intronic element beta-lactamase assay (AID 624044; calls by dose curve; further: nearly all actives have a fitted effect of over 15% in size). The conditions noted are these: S16 rat Schwann cells, PMP22 element beta-lactamase FRET, 24 h; series mostly up to 17.1 µM. Put shortly: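 Beta-lactamase reporter under a PMP22 intronic regulatory element in stable S16 rat Schwann cells; 24 h compound exposure. 460 nm blue signal normalized between DMSO (0%) and potassium clavulanate, with 535 nm FRET tracking viability; curves classed by r2 and response.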

Chain of ATP-dependent 6-phosphofructokinase (Trypanosoma brucei brucei) (O15648 whole entry, looked up): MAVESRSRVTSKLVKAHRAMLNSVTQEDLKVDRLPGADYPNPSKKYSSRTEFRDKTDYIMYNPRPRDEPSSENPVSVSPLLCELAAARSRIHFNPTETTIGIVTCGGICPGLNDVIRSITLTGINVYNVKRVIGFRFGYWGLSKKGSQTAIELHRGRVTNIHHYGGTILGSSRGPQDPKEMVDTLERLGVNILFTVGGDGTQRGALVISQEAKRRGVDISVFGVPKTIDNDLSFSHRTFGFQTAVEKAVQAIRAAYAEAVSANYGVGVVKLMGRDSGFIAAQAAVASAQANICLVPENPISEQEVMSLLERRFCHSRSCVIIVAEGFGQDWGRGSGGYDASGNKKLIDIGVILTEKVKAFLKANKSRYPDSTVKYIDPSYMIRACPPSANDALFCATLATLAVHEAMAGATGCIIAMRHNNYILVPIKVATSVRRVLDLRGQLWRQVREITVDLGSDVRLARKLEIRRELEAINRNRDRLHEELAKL

As for `C[C@@]12C=CC(=O)C=C1CCC1C3CC(O)[C@@](O)(C(=O)CO)[C@]3(C)CC(O)[C@]12F` (stereo partly specified), the Potency result (in assay [1]; with ATS189; in the assay on ATS95; with CP203; in the assay on CP247; with CP250) was “inactive” each time. The Potency entry with CP260, in the assay on CP266, in the assay with CP297, in the assay on CP335, with DIV17 and in the assay on Dd2 was “inactive” in each case. For the same molecule, the Potency result in the assay on HB3, in the assay on ICS, in the assay with P93_24, in the assay with P94_40, in the assay on TAB113 and in the assay on TAB165 was “inactive” throughout. The result in assay [2] was inactive.

Turning to `CCC1OC(=O)C(C)[C@@H](O[C@H]2C[C@@](C)(OC)C(O)C(C)O2)C(C)[C@@H](O[C@@H]2OC(C)CC(N(C)C)C2O)[C@@](C)(O)CC(C)C(=O)[C@@H](C)C(O)[C@]1(C)O` (stereo partly specified), the Potency result (in [1]; in assay [3]; in the assay on ATS189; in the assay with ATS95; with CP203; with CP247) was “inactive” throughout. In addition, the Potency result in the assay on CP250, in the assay on CP260, with CP266, with CP297, with DIV17 and with Dd2 was “inactive” each time. The Potency result in the assay on HB3, in the assay on ICS, in the assay on P93_24, in the assay with P94_40, with TAB113 and in the assay on TAB165 was “inactive” throughout. In assay [2], the result was inactive.

Consider `NCC1CCC(N)C(O[C@@H]2C(O)[C@H](O[C@H]3OC(CO)C(O)C(N)C3O)[C@@H](N)C[C@H]2N)O1` (stereo partly specified), for which the Potency result (in [1]; in the assay on ATS189; in the assay on ATS95; in the assay on CP203; in the assay on CP247; in the assay on CP250) was “inactive” each time. In addition, the Potency entry in the assay with CP260, in the assay with CP266, in the assay with CP297, in the assay on CP335, in the assay with DIV17 and in the assay on Dd2 was “inactive” in each case. Moreover, the Potency entry with HB3, in the assay with ICS, with P93_24, with P94_40, in the assay on TAB113 and in the assay with TAB165 was “inactive” throughout.

As for `COC1OC(CO)C(OC2OC(C(=O)O)C(OC3OC(COS(=O)(=O)O)C(OC4OC(C(=O)O)C(OC5OC(CO)C(OC6OC(C(=O)O)C(OC7OC(COS(=O)(=O)O)C(OC8OC(C(=O)O)=C[C@H](O)C8OS(=O)(=O)O)C(O)C7NC(C)=O)[C@@H](O)C6O)C(O)C5NC(C)=O)[C@@H](O)C4O)C(O)C3NC(C)=O)[C@@H](O)C2O)C(O)C1NC(C)=O` (stereo partly specified), the molecule was classed as inactive in [2]. In addition, the Potency entry (in [3]; with CP203; in the assay with CP266; in the assay on CP297) was “inactive” throughout. The Potency was 12.6 µM (active) in the assay on ICS and 14.1 µM (active) in the assay on TAB113.

`CC(C)Oc1ccc2c(=O)cc(-c3ccccc3)oc2c1`: the Potency entry (in assay [1]; in assay [3]; with ATS189; in the assay with ATS95; in the assay with CP203; in the assay on CP247) was “inactive” throughout. The Potency entry in the assay on CP260, in the assay on CP266, with CP335, in the assay on DIV17, in the assay with Dd2 and with HB3 was “inactive” throughout. For the same molecule, the Potency result in the assay on ICS, in the assay with P94_40, in the assay with TAB113 and in the assay on TAB165 was “inactive” throughout. Moreover, the molecule was called inactive in assay [2].

Turning to `CC(C)=CCC[C@](C)(O)C1CC=C(C)CC1` (stereo partly specified), the Potency result (in assay [1]; in assay [3]; in the assay with ATS189; in the assay on ATS95; in the assay on CP203; with CP247) was “inactive” throughout. In addition, the Potency result in the assay with CP250, with CP260, with CP297, in the assay on CP335, in the assay on DIV17 and with Dd2 was “inactive” throughout. Moreover, the Potency result in the assay on HB3, in the assay on ICS, in the assay on P93_24, with P94_40, with TAB113 and in the assay on TAB165 was “inactive” in each case.

As to `CC1CCC(C(C)C)C(=O)C1` (stereo unspecified), the Potency entry (in [1]; with ATS189; in the assay with ATS95; with CP203; in the assay with CP247; with CP250) was “inactive” throughout. Also, the Potency result in the assay with CP260, in the assay with CP266, with CP297, in the assay with CP335, in the assay on DIV17 and with Dd2 was “inactive” in each case. For the same molecule, the Potency entry in the assay on HB3, in the assay on ICS, with P93_24, in the assay on P94_40, with TAB113 and with TAB165 was “inactive” each time.

In the case of `N[C@@H]1C(O)OC(CO)C(O)C1O` (stereo partly specified), the Potency entry (in assay [1]; in assay [3]; in the assay on ATS189; in the assay with ATS95; in the assay with CP247; in the assay on CP250) was “inactive” in each case. The Potency result in the assay on CP260, in the assay with CP266, with CP297, in the assay on CP335, in the assay on DIV17 and in the assay with Dd2 was “inactive” each time. The Potency result in the assay with HB3, with ICS, in the assay with P93_24, with TAB113 and in the assay on TAB165 was “inactive” each time. In addition, the molecule was classed as inactive in assay [2].

Regarding `CC(=O)N[C@H](CC(C)C)C(=O)O`, the Potency result (in assay [1]; in assay [3]; in the assay with ATS189; with ATS95; with CP203; in the assay on CP247) was “inactive” in each case. The Potency entry in the assay with CP250, in the assay on CP266, with CP297, with CP335, in the assay on DIV17 and in the assay with Dd2 was “inactive” each time. For the same molecule, the Potency result with HB3, in the assay with ICS, with P93_24, with P94_40, in the assay with TAB113 and in the assay on TAB165 was “inactive” each time.

`COC(=O)C(Cc1ccccc1)NC(=O)C(N)CC(=O)O` (stereo not drawn) (H-Asp-Phe-OMe; configuration not given here): the Potency entry (in assay [1]; in assay [3]; in the assay on ATS189; with ATS95; with CP203; in the assay with CP247) was “inactive” each time. The Potency result with CP250, in the assay on CP260, in the assay on CP266, in the assay on CP297, in the assay with CP335 and in the assay on DIV17 was “inactive” in each case. Besides, the Potency result in the assay on Dd2, in the assay on HB3, in the assay with ICS, in the assay on P93_24, with P94_40 and in the assay on TAB113 was “inactive” throughout. Besides, the Potency entry with TAB165 is “inactive”.

The values above are taken from PubChem BioAssay (NCATS).
